Source: PubChem BioAssay AID1259240 (Keith Lab, Institute of Cancer Science, University of …, 2017)
Unmarked numbers belong to inactive results. Activity calls are given as the source filed them. No stated cut-off is given here; in the data, active means fold change mostly below about -2 (no sharp cut-off); inactive means mostly above about -1.8.

experiment: modulation of TERT promoter-driven luciferase – cell-based, luciferase reporter, human, primary screen (AID 1259240); conditions: A2780 TERT promoter luciferase reporter, 16 h; at 20 µM, fold versus average of vehicle-only wells

SMILES | fold change | outcome
O=C(Nc1nccs1)c1cc2ccccc2c(=O)s1 | -1.86 | –
CCOC(=O)CCCSc1nc2sc(C)c(C)c2c(=O)[nH]1 | -3.49 (active) | –
CC1CC(C)CN(C(=O)Cn2c(=O)oc3cc(S(=O)(=O)NC4CCCC4)ccc32)C1 (stereo not given) | 1.02 | –
CN1C(=O)C(O)(CC(=O)c2ccccc2O)c2cc(Br)ccc21 (stereo not given) | 1.07 | –
O=C(Nc1cccnc1)c1ccc2c(c1)C1C3CCC(C3)C1C(c1ccccc1)N2 (stereo not given) | -1.08 | –
Cc1cc(NC(=O)CSCc2nc(-c3cccc(F)c3)oc2C)no1 | 1.06 | –
Cc1cc(NC(=O)CSc2nnc(Cn3c(=O)sc4ccccc43)n2-c2ccccc2)no1 | 1.22 | –
Cc1nc2c(-c3ccccc3)c(C)nn2c(C)c1CCC(=O)NO | -1.49 | –
Cc1nc2sccn2c1-c1csc(Nc2ccc(O)cc2)n1 | -1.8 | –
CCc1nc2c(cnn2-c2ccc(F)cc2)c(=O)n1-c1ccc(OC)c(Cl)c1 | 1.04 | –
Cn1c(=O)oc2cc(S(=O)(=O)N3CCC(C(=O)NCC4COc5ccccc5O4)CC3)ccc21 (stereo not given) | -1.13 | –
COc1ccc(Cl)cc1Nc1nc(-c2c(C)nc3ncccn23)cs1 | -3.45 (active) | –
COc1cc2[nH]c(=O)n(CC3CCCO3)c(=O)c2cc1OC (stereo not given) | 1.01 | –
CN1CCc2c(sc3c2C(=O)NC(c2ccc(OC(=O)c4ccccc4Cl)cc2)N3)C1 (stereo not given) | -1.85 | –
O=c1[nH]c(CN2CCN(CCO)CC2)nc2ccccc12 | – | inactive
CC(C)NC(=O)Cn1ncc2c3ccccc3n(C)c2c1=O | 1.04 | –
Cc1ccc2[nH]cc(S(=O)(=O)c3ccc(F)cc3)c(=O)c2c1 | -1.06 | –
C1=C(c2cccnc2)Nc2nc3ccccc3n2C1c1cccs1 (stereo not given) | – | inactive
CN(C)c1nc(C(=O)OCCO)nc(N(C)C)n1 | -3.45 (active) | –
CC(Sc1nc(-c2ccco2)nc2c1c(=O)n(C)c(=O)n2C)C(=O)O (stereo not given) | 1.38 | –

SMILES | fold change | outcome
Cc1cc(=O)n2[nH]c(NC(=O)c3cccs3)nc2n1 | -1.29 | –
COc1ccc(C2CC(=O)Nc3cc(OC)cc(OC)c32)c(OC)c1 (stereo not given) | -1.41 | –
CCc1cccc(Nc2nc3ccccc3n3cnnc23)c1 | -4.16 (active) | –
COc1ccc(CCn2c(=O)c3cccnc3n(CC#N)c2=O)cc1OC | 1.04 | –
Cc1nc(SCC(=O)NCC2CCCO2)c2c(=O)n(C)c(=O)n(C)c2n1 (stereo not given) | 1.01 | –
O=c1c2ccccc2nc(N2CCOCC2)n1Cc1ccccc1 | -1.33 | –
COc1ccc(CCNc2ccc3nnc(C)n3n2)c(OC)c1 | -1.29 | –
O=C1CC(c2ccc(F)c(F)c2)c2cc3c(cc2N1)OCO3 (stereo not given) | 1.27 | –
Cc1cc(C)cc(CC(CC(=O)Nc2nccs2)C(=O)Nc2nccs2)c1 (stereo not given) | 1.18 | –
CC(=O)N1CSCC1C(=O)N1CCN(c2ccc(N3CCOCC3)nn2)CC1 (stereo not given) | -1.03 | –
c1ccc(-c2nnc3ccc(N4CCC5(CC4)OCCO5)nn23)cc1 | 1.02 | –
NC(=O)C1CCN(c2nc3ccccn3c(=O)c2/C=C2/SC(=S)N(CC(=O)O)C2=O)CC1 | -1.43 | –
COc1ccccc1-c1c(C)nn2c(N(C)CCC#N)cc(C)nc12 | -1.5 | –
C=C1c2cc(CC)ccc2NC(=O)N1c1ccc(C)cc1 | 1.01 | –
C=CCOc1ccc(-c2nc3s/c(=C\c4cccc(OC(C)=O)c4)c(=O)n3n2)cc1 | 1.2 | –
O=C1Nc2ccc(Br)cc2/C1=C\c1nc2ccccc2c(=O)n1-c1cccc(C(=O)O)c1 | – | inactive
Cc1cc(C)n(-c2nc3ccccc3n3cnnc23)n1 | -1.18 | –
Cc1ccc(-c2cc(C(F)F)n3ncc(C(=O)NCc4cccnc4)c3n2)cc1 | -1.5 | –
CN(C(=O)Cn1c(=O)n(CCCS(=O)(=O)C2CCCCC2)c(=O)c2ccccc21)c1ccccc1 | -1.1 | –
O=C(Nc1ccc2nc3n(c(=O)c2c1)CCCCC3)C(=O)N1CCOCC1 | 1.01 | –
